Values joined by “and” are separate entries in the source; they are usually repeats but may differ in a detail not shown here. Equal values may be shown once. Inconclusive results are not listed. Active and inactive are the calls of the source. The call rests on the fitted dose curve; in most records, active means well fitted curve in the direction sought with a large enough effect; inconclusive means small, poorly fitted or top-dose-only effect, or another doubt; inactive means no such curve, though single readings can be large; an effect the other way counts as inactive or inconclusive. Where a SMILES comes first, the peptide text is derived from it. [ ]: non-standard residue; d: D form. Ala(indol-2-yl) = N[C@@H](Cc1cc2ccccc2[nH]1)C(=O)O; Aib = CC(C)(N)C(=O)O
Experiments:
[1] = system: Zika virus NS2B-NS3 protease (linked construct); assay: Primary screen NINDS Rhodamine qHTS for Zika virus inhibitors (AID 1347160); further: nearly all actives have a fitted effect of over 55% in size; on activity change, negative = inhibition: on the % scale 0 is the no-effect control and ±100 the full control effect
Outline: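 Kinetic fluorescence (Ex 480 nm, Em 540 nm) over 15 min with 1.5 microM Rhodamine110 peptide and 25 nM linked protease.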

[2] = Primary qHTS for inhibitors of nuclear receptor binding SET domain protein 2 (NSD2) in an RCH-ACV wild type WT cells (2C) (AID 1645877); further: nearly all actives have a fitted effect of over 70% in size; further: potency means the concentration at half of the fitted maximal effect
[3] = molecular target: Glutathione peroxidase 1 (Homo sapiens) (UniProt P07203); assay: Primary qHTS Assay for Inhibitors of Recombinant Selenoprotein Glutathione Peroxidase 1 (GPX1) (AID 1845191); further: nearly all actives have a fitted effect of over 65% in size; on activity, negative = inhibition: on the % scale 0 is the no-effect control and ±100 the full control effect
Sequence of Glutathione peroxidase 1 (Homo sapiens) (P07203 whole entry, looked up): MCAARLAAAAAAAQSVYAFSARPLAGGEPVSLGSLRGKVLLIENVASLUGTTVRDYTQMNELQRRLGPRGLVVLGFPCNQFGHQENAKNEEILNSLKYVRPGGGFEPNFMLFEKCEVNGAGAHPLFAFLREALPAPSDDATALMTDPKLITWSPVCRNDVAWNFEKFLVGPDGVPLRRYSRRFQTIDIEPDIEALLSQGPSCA
Outline: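 GR-coupled assay: compounds preincubated 30 min at room temperature with GPX1, then reaction started with CHP; final 10 nM GPX1, 1 mM GSH, 0.5 mM CHP, 0.5 mM NADPH, 100 nM GR, 0.01% BSA, pH 7.5 Tris buffer. NADPH fluorescence (340/450 nm) read at 0 and 15 min.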

[4] = molecular target: Phospholipid hydroperoxide glutathione peroxidase GPX4 (Homo sapiens) (UniProt P36969); assay: Primary qHTS Assay for Inhibitors of Recombinant Selenoprotein Glutathione Peroxidase 4 (GPX4) (AID 1845192); further: nearly all actives have a fitted effect of over 65% in size; on activity change, negative = inhibition: on the % scale 0 is the no-effect control and ±100 the full control effect
Sequence of Phospholipid hydroperoxide glutathione peroxidase GPX4 (Homo sapiens) (P36969 whole entry, looked up): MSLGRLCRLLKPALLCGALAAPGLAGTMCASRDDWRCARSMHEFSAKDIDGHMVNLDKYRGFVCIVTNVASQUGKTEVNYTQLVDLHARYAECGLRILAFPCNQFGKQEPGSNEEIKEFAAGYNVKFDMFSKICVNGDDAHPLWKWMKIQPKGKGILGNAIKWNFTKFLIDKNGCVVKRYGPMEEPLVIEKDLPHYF
Outline: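 GR-coupled assay: recombinant GPX4 preincubated 30 min with compound at room temperature; final 200 nM GPX4, 1 mM GSH, 0.5 mM cumene hydroperoxide, 0.5 mM NADPH, 100 nM GR, 0.01% BSA, pH 7.5 Tris. NADPH fluorescence (340/450 nm) read at 0 and 15 min.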

[5] = molecular target: Luciferin 4-monooxygenase (Photinus pyralis) (UniProt P08659); assay: Primary firefly luciferase (FLuc) qHTS assay for identification of artifact compounds. (AID 1845220); conditions: outcome: dose series up to 54.1 µM unless noted; further: nearly all actives have a fitted effect of over 60% in size;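 on activity change, negative = inhibition: plate controls were DMSO vehicle for no effect and no enzyme for full effect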
Outline: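 Titrated compounds were incubated 15 min at RT, protected from light, with luciferin and ATP at 10 uM; reaction started with 10 nM FLuc, luminescence imaged at 5 min, and concentration-response fitted by Hill equation.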

[6] = Primary fluorescence-based thiol-reactive (MSTI) qHTS assay for identification of artifact compounds. (AID 1845221);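 further: thiol-reactive compounds lower the probe fluorescence signal; nearly all actives have a fitted effect of over 65% in size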
Outline: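 qHTS titration of compound; 4 uM MSTI, PBS pH 7.4, 2% DMSO; 1 h RT, dark; fluorescence 525/598 nm; normalized to Acetyl-MSTI and MSTI; 4-parameter Hill fit.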

CRL-7250 = normal cell line; assay: Cytotoxic Profiling of Annotated Libraries Using Quantitative High-Throughput Screening (AID 1296008); conditions: Five cell lines viability, CellTiter-Glo ATP luminescence, 48-72 h; max response: hits give low values; further: nearly all actives have a fitted effect of over 60% in size; further: potency means the concentration at half of the fitted maximal effect; on max response: on the % scale 0 is the no-effect control and ±100 the full control effect
Outline: (§1)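 Cells exposed to compounds for 48 or 72 hr at 37 degrees Celsius. Viability read as ATP-coupled luminescence with CellTiter-Glo after 10 min at room temperature.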

HEK293 = assay: as above; conditions: Five cell lines viability, CellTiter-Glo ATP luminescence, 48-72 h; max response: hits give low values
Outline: as §1

HaCat = assay: as above; conditions: Five cell lines viability, CellTiter-Glo ATP luminescence, 48-72 h; max response: hits give low values
Outline: as §1

NIH3T3 = assay: as above; conditions: Five cell lines viability, CellTiter-Glo ATP luminescence, 48-72 h; max response: hits give low values
Outline: as §1

C33A = assay: Primary qHTS to identify gynecologic anti-cancer compounds using libraries of approved drugs and bioactive compounds (AID 1345084); conditions: Gynecologic cancer cell panel viability, ATPlite luminescence, 48 h; series mostly up to 57.5 µM; further: nearly all actives have a fitted effect of over 55% in size; further: potency means the concentration at half of the fitted maximal effect
Outline: (§2)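 Cells, 1,000 per well, were allowed to settle for 16 h at 37 C before compound addition. Five concentrations were tested for 48 h, and viability was read by ATPlite luminescence after 15 min at room temperature.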

CASKI = assay: as above; conditions: Gynecologic cancer cell panel viability, ATPlite luminescence, 48 h; series mostly up to 57.5 µM
Outline: as §2

Es-2 = assay: as above; conditions: Gynecologic cancer cell panel viability, ATPlite luminescence, 48 h; series mostly up to 57.5 µM
Outline: as §2

Hek293T = assay: as above; conditions: Gynecologic cancer cell panel viability, ATPlite luminescence, 48 h, control line for the selectivity index; series mostly up to 57.5 µM
Outline: as §2

OV90 = assay: as above; conditions: Gynecologic cancer cell panel viability, ATPlite luminescence, 48 h; series mostly up to 57.5 µM
Outline: as §2

PA-1 = assay: as above; conditions: Gynecologic cancer cell panel viability, ATPlite luminescence, 48 h; series mostly up to 57.5 µM
Outline: as §2

Tov-21-G = assay: as above; conditions: Gynecologic cancer cell panel viability, ATPlite luminescence, 48 h; series mostly up to 57.5 µM
Outline: as §2

Tov112D = assay: as above; conditions: Gynecologic cancer cell panel viability, ATPlite luminescence, 48 h; series mostly up to 57.5 µM
Outline: as §2

[7] = Primary qHTS for inhibitors of nuclear receptor binding SET domain protein 2 (NSD2) in an isogenic RCH-ACV NSD2 p.E1099K mutant (9B) (AID 1645876); further: nearly all actives have a fitted effect of over 70% in size; further: potency means the concentration at half of the fitted maximal effect
[8] = system: Nanoluciferase (engineered Oplophorus gracilirostris luciferase); assay: Primary Nanoluciferase (NLuc) qHTS assay for identification of artifact compounds. (AID 1845222); further: potency means the concentration at half of the fitted maximal effect;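 on activity, negative = inhibition: NLuc secreted into diluted conditioned medium of S16 cells; 0% = DMSO and -100% = no enzyme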
Outline: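 qHTS format, against NLuc in S16 cell-conditioned medium. Nano-Glo substrate 1:100 was added after 15 min at room temperature. Luminescence was taken after a further 5 min.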

Cc1cccc(NC(=O)N[C@H]2CN(C)c3ccccc3C(c3ccccc3)=N2)c1
inactive: Potency [1] | Potency [3] | Potency [4] | outcome [5] | Potency [6] | max response (CRL-7250) -1.7% | max response (HEK293) -2.16% | outcome (HaCat) | max response (NIH3T3) -5.29% | Potency (C33A) | Potency (CASKI) | Potency (Es-2) | Potency (Hek293T) | Potency (OV90) | Potency (PA-1) | Potency (Tov-21-G) | Potency (Tov112D)
active: Potency [2] 14500 nM

CC(C)(NC(=O)[C@@H](N)Cc1ccc(O)cc1)C(=O)N[C@@H](Cc1cc2ccccc2[nH]1)C(=O)N[C@@H](Cc1ccccc1)C(=O)O (H-Y[Aib][Ala(indol-2-yl)]F-OH)
inactive: activity change, negative = inhibition [1] -10.9% [at 10.7 µM] | activity change, negative = viability loss [7] -7% [at 9.23 µM] | activity change, negative = cell killing [2] -2.68% [at 9.23 µM] | activity, negative = inhibition [3] 0.29% [at 9.52 µM] | activity change, negative = inhibition [4] -0.548% [at 9.73 µM] | activity change, negative = inhibition [5] 1.26% [at 11.6 µM] | activity change, negative = thiol reactive [6] 54.2% [at 11.5 µM] | activity, negative = inhibition [8] 2.82% [at 11.6 µM] | max response (CRL-7250) -5.29% | max response (HEK293) -3.45% | max response (HaCat) -4.8% | activity change, negative = cytotoxicity (C33A) 17.2% [at 11.6 µM] | activity change, negative = cytotoxicity (CASKI) 4.29% [at 11.6 µM] | activity change, negative = cytotoxicity (Es-2) 0.783% [at 11.6 µM] | activity change, negative = cytotoxicity (Hek293T) -0.36% [at 11.6 µM] | activity change, negative = cytotoxicity (OV90) 2.67% [at 11.6 µM] | activity change, negative = cytotoxicity (PA-1) 2.34% [at 11.6 µM] | activity change, negative = cytotoxicity (Tov-21-G) 16.4% [at 11.6 µM] | activity change, negative = cytotoxicity (Tov112D) -10.9% [at 11.6 µM]

C[C@H]1C/C=C/[C@H]2[C@@H]3O[C@]3(C)[C@@H](C)[C@H]3[C@H](Cc4ccccc4)NC(=O)[C@]32OC(=O)O/C=C/[C@@](C)(O)C1=O
active: Potency [7] 632 nM | Potency [2] 502 nM | Potency (CRL-7250) 632 nM | Potency (HEK293) 399 nM | Potency (HaCat) 796 nM | Potency (PA-1) 2510 nM | Potency (Tov112D) 3160 nM
inactive: Potency [1] | Potency [3] | Potency [4] | outcome [5] inactive [at 25.7 µM] | Potency [6] | Potency [8] | Potency (C33A) | Potency (CASKI) | Potency (Es-2) | Potency (OV90)

CN(C)c1cc2c(cc1Sc1nc3c(N)nccc3n1CCNCC(C)(C)C)OCO2
inactive: Potency [3] | Potency [4] | outcome [5] | Potency [8] | Potency (Tov112D)
active: Potency [7] 459 nM and 662 nM | Potency [2] 365 nM and 742 nM | Potency (CRL-7250) 1840 nM | Potency (HEK293) 580 nM | Potency (HaCat) 461 nM | Potency (NIH3T3) 1030 nM | Potency (Hek293T) 1260 nM | Potency (PA-1) 1410 nM | Potency (Tov-21-G) 1410 nM

C=C(C)[C@@H]1[C@H]2OC(=O)[C@H]1[C@]1(O)C[C@H]3O[C@]34C(=O)O[C@H]2[C@]14C
inactive: Potency [1] | Potency [7] | Potency [2] | Potency [3] | Potency [4] | outcome [5] | Potency [6] | Potency [8] | outcome (CRL-7250) | outcome (HEK293) | outcome (NIH3T3) | Potency (C33A) | Potency (CASKI) | Potency (Es-2) | Potency (Hek293T) | Potency (OV90) | Potency (PA-1) | Potency (Tov-21-G) | Potency (Tov112D)

CCc1nn(C)c(C(=O)NCc2ccc(Oc3ccc(C)cc3)cc2)c1Cl
inactive: Potency [1] | Potency [3] | Potency [4] | outcome [5] | Potency [6] | Potency [8] | max response (HaCat) 1.94% | Potency (Es-2) | Potency (Tov-21-G) | Potency (Tov112D)
active: Potency [7] 817 nM | Potency (CRL-7250) 6.5 nM | Potency (HEK293) 7.3 nM | Potency (OV90) 631 nM

COC1CC(O[C@H]2CC[C@]3(C=O)C4CC[C@]5(C)[C@@H](C6=CC(=O)OC6)CC[C@]5(O)[C@@H]4CC[C@@H]3C2)OC(C)C1O[C@@H]1O[C@H](CO)[C@@H](O[C@@H]2O[C@H](CO)[C@@H](O)[C@H](O)[C@H]2O)[C@H](O)[C@H]1O (some centres undefined)
inactive: Potency [1] | Potency [3] | Potency [4] | activity change, negative = inhibition [5] 0.154% [at 11.6 µM] | activity change, negative = thiol reactive [6] -23.5% [at 11.5 µM] | activity, negative = inhibition [8] 1.46% [at 11.6 µM] | max response (NIH3T3) 3.23%
active: Potency [7] 77.4 nM | Potency [2] 123 nM | Potency (CRL-7250) 123 nM | Potency (HEK293) 219 nM | Potency (HaCat) 873 nM | Potency (C33A) 178 nM | Potency (Es-2) 398 nM | Potency (Hek293T) 447 nM | Potency (OV90) 1580 nM | Potency (PA-1) 447 nM | Potency (Tov-21-G) 224 nM | Potency (Tov112D) 112 nM

N#Cc1cn([C@@H]2O[C@H](CO)[C@H](O)[C@@H]2O)c2ncnc(N)c12
inactive: Potency [1] | Potency [3] | Potency [4] | outcome [5] | Potency [8]
active: Potency [7] 12.9 nM | Potency [2] 7.3 nM | Potency (CRL-7250) 58 nM | Potency (HEK293) 46.1 nM | Potency (HaCat) 92 nM | Potency (CASKI) 282 nM | Potency (Tov112D) 316 nM

COc1cc2c(c(OC)c1OC)-c1ccc(SC)c(=O)cc1[C@@H](NC(C)=O)CC2
active: Potency [7] 4.6 nM | Potency [2] 5.8 nM | Potency [8] 19000 nM | Potency (CRL-7250) 9.2 nM | Potency (HEK293) 8.2 nM
inactive: Potency [1] | Potency [3] | Potency [4] | outcome [5] | Potency [6] | max response (HaCat) 4.59% | Potency (CASKI)

Reference: PubChem BioAssay (NCATS)
